Reference: PubChem BioAssay (EPA / NIEHS)
The source made the active and inactive calls. Rule for the calls: active = hit-call score of the fitted dose curve at least 0.9, where 1 is the maximum; inactive = score below 0.9.

What follows are compounds tested on ATP-citrate lyase (ACLY), ACLY (gene 47) (assay: LTEA_HepaRG_ACLY: Life Technologies and Expression Analysis (LTEA) Assay for ATP-citrate lyase (ACLY) using HepaRG (AID 2283466)). Conditions: mRNA level, 48 h; actives raise or lower the signal.
How it was run: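 Differentiated HepaRG cells exposed 48 h in serum-free induction medium to eight half-log concentrations up to 100 uM in 0.5% DMSO, duplicates. Transcript measured by Fluidigm TaqMan qRT-PCR, normalized to ACTB, GAPDH, POLR2A; bidirectional fit versus DMSO.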

SMILES | AC50 | outcome
CCn1nc(Cc2ccccc2)cc1C1CCN(C[C@H]2C[C@H](N(C)[C@@H](C(=O)O)C(C)C)C[C@@H]2c2cccc(F)c2)CC1 | 75.7 µM (active) | 
O=c1n(CC2CO2)c(=O)n(CC2CO2)c(=O)n1CC1CO1 (stereo not drawn) |  | inactive
O=C(O)CCN(C1(C(=O)NO)CCCC1)S(=O)(=O)c1ccc(Oc2ccc(F)cc2)cc1 |  | inactive
CCNc1ccccc1 |  | inactive
Cc1c(-c2cccnc2)c2ccccc2n1CCCCC(=O)O |  | inactive
COC(=O)c1ccccc1O |  | inactive
CC1=CC(=O)CC(C)(C)C1 |  | inactive
O=C(O)c1cc(N=Nc2ccc(S(=O)(=O)Nc3ccccn3)cc2)ccc1O |  | inactive
CC(=O)OC[C@H]1O[C@@](COC(C)=O)(O[C@H]2O[C@H](COC(C)=O)[C@@H](OC(C)=O)[C@H](OC(C)=O)[C@H]2OC(C)=O)[C@@H](OC(C)=O)[C@@H]1OC(C)=O |  | inactive
CC(C)CC(C)(O)C#CC(C)(O)CC(C)C (stereo not drawn) |  | inactive
CC(C)(O)c1coc(S(=O)(=O)NC(=O)Nc2c3c(cc4c2CCC4)CCC3)c1 |  | inactive
CC(C)CCCCCCCOC(=O)CCCCC(=O)OCCCCCCCC(C)C |  | inactive
CCOc1cccc(-n2cc(C(=O)N3CCN(c4cc(C(=O)O)c5ccccc5c4)CC3)nc2-c2ccc(C)cc2)c1 | 86.6 µM (active) | 
COc1ccc2sc(C(=O)Nc3nnn[nH]3)c(OC(C)C)c2c1 | 11.9 µM (active) | 
Clc1nc(Cl)c(Cl)c(Cl)c1Cl |  | inactive
COC(=O)CC(=O)OC |  | inactive
O=c1[nH]c2ccc(S(=O)CCN3CCC(Cc4ccc(F)cc4)CC3)cc2o1 (stereo not drawn) |  | inactive
COc1ccc(-n2nc(C(F)F)cc2-c2ccc(S(C)=O)cc2)cc1 (stereo not drawn) |  | inactive
Nc1nc2ncc(CNc3ccc(C(=O)N[C@@H](CCC(=O)O)C(=O)O)cc3)nc2c(=O)[nH]1 |  | inactive
CC(C)=CCCC(C)=CC=O |  | inactive
COc1ccc(/C=C/S(=O)(=O)NC(=O)c2ccc(C)cc2Cl)cc1 |  | inactive
C1=CCCC=CCCC=CCC1 |  | inactive
Nc1cccc(N)c1 |  | inactive
CN(C)c1ccc(Cc2ccc(N(C)C)cc2)cc1 |  | inactive
On1ccccc1=S |  | inactive
O=C1OC(=O)C2C3C=CC(C3)C12 (stereo not drawn) |  | inactive
C=CC(=C)CCC=C(C)C |  | inactive
Cn1c(=O)c2c(ncn2C)n(C)c1=O |  | inactive
O=C(OC[C@H]1O[C@@H](OC(=O)c2cc(O)c(O)c(OC(=O)c3cc(O)c(O)c(O)c3)c2)[C@H](OC(=O)c2cc(O)c(O)c(OC(=O)c3cc(O)c(O)c(O)c3)c2)[C@@H](OC(=O)c2cc(O)c(O)c(OC(=O)c3cc(O)c(O)c(O)c3)c2)[C@@H]1OC(=O)c1cc(O)c(O)c(OC(=O)c2cc(O)c(O)c(O)c2)c1)c1cc(O)c(O)c(OC(=O)c2cc(O)c(O)c(O)c2)c1 |  | inactive

What follows are compounds tested on Peroxisomal acyl-coenzyme A oxidase 1 (ACOX1) gene, ACOX1 (gene 51) (assay: LTEA_HepaRG_ACOX1: Life Technologies and Expression Analysis (LTEA) Assay for Peroxisomal acyl-coenzyme A oxidase 1 (ACOX1) gene using HepaRG (AID 2283467)). Conditions: mRNA level, 48 h; actives raise or lower the signal.
How it was run: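 HepaRG cells, plated 48 h then switched to serum-free induction medium, were exposed in duplicate for 48 h to 8-point half-log concentrations up to 100 uM in 0.5% DMSO. ACOX1 mRNA was measured by qRT-PCR, normalized to ACTB/GAPDH/POLR2A, and fitted bidirectionally versus DMSO.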

SMILES | outcome | AC50
CCn1nc(Cc2ccccc2)cc1C1CCN(C[C@H]2C[C@H](N(C)[C@@H](C(=O)O)C(C)C)C[C@@H]2c2cccc(F)c2)CC1 | inactive | 
O=c1n(CC2CO2)c(=O)n(CC2CO2)c(=O)n1CC1CO1 (stereo not drawn) | inactive | 
O=C(O)CCN(C1(C(=O)NO)CCCC1)S(=O)(=O)c1ccc(Oc2ccc(F)cc2)cc1 | inactive | 
CCNc1ccccc1 | inactive | 
Cc1c(-c2cccnc2)c2ccccc2n1CCCCC(=O)O | inactive | 
COC(=O)c1ccccc1O | inactive | 
CC1=CC(=O)CC(C)(C)C1 | inactive | 
O=C(O)c1cc(N=Nc2ccc(S(=O)(=O)Nc3ccccn3)cc2)ccc1O | inactive | 
CC(=O)OC[C@H]1O[C@@](COC(C)=O)(O[C@H]2O[C@H](COC(C)=O)[C@@H](OC(C)=O)[C@H](OC(C)=O)[C@H]2OC(C)=O)[C@@H](OC(C)=O)[C@@H]1OC(C)=O | inactive | 
CC(C)CC(C)(O)C#CC(C)(O)CC(C)C (stereo not drawn) | inactive | 
CC(C)(O)c1coc(S(=O)(=O)NC(=O)Nc2c3c(cc4c2CCC4)CCC3)c1 | inactive | 
CC(C)CCCCCCCOC(=O)CCCCC(=O)OCCCCCCCC(C)C | inactive | 
CCOc1cccc(-n2cc(C(=O)N3CCN(c4cc(C(=O)O)c5ccccc5c4)CC3)nc2-c2ccc(C)cc2)c1 |  | 70.1 µM (active)
COc1ccc2sc(C(=O)Nc3nnn[nH]3)c(OC(C)C)c2c1 | inactive | 
Clc1nc(Cl)c(Cl)c(Cl)c1Cl | inactive | 
COC(=O)CC(=O)OC | inactive | 
O=c1[nH]c2ccc(S(=O)CCN3CCC(Cc4ccc(F)cc4)CC3)cc2o1 (stereo not drawn) | inactive | 
COc1ccc(-n2nc(C(F)F)cc2-c2ccc(S(C)=O)cc2)cc1 (stereo not drawn) | inactive | 
Nc1nc2ncc(CNc3ccc(C(=O)N[C@@H](CCC(=O)O)C(=O)O)cc3)nc2c(=O)[nH]1 | inactive | 
CC(C)=CCCC(C)=CC=O | inactive | 
COc1ccc(/C=C/S(=O)(=O)NC(=O)c2ccc(C)cc2Cl)cc1 | inactive | 
C1=CCCC=CCCC=CCC1 | inactive | 
Nc1cccc(N)c1 | inactive | 
CN(C)c1ccc(Cc2ccc(N(C)C)cc2)cc1 | inactive | 
On1ccccc1=S | inactive | 
O=C1OC(=O)C2C3C=CC(C3)C12 (stereo not drawn) | inactive | 
C=CC(=C)CCC=C(C)C | inactive | 
Cn1c(=O)c2c(ncn2C)n(C)c1=O | inactive | 
O=C(OC[C@H]1O[C@@H](OC(=O)c2cc(O)c(O)c(OC(=O)c3cc(O)c(O)c(O)c3)c2)[C@H](OC(=O)c2cc(O)c(O)c(OC(=O)c3cc(O)c(O)c(O)c3)c2)[C@@H](OC(=O)c2cc(O)c(O)c(OC(=O)c3cc(O)c(O)c(O)c3)c2)[C@@H]1OC(=O)c1cc(O)c(O)c(OC(=O)c2cc(O)c(O)c(O)c2)c1)c1cc(O)c(O)c(OC(=O)c2cc(O)c(O)c(O)c2)c1 | inactive | 
